HTR5A inv ag – inverse agonist of human HTR5A in OPRM1-OPRD1 counter-screen. P47898. HTR5A cell line, luminescence, inverse agonism. inhibition, % at 9.3 µM. actives 0.083% (n = 340,000); in the data active = inhibition mostly above about 23%, no sharp cut-off; inactive = mostly below about 18%;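 also: 0% = cells with DMSO and 100% = no-cell wells with DMSO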
Target sequence (P47898 whole entry, looked up): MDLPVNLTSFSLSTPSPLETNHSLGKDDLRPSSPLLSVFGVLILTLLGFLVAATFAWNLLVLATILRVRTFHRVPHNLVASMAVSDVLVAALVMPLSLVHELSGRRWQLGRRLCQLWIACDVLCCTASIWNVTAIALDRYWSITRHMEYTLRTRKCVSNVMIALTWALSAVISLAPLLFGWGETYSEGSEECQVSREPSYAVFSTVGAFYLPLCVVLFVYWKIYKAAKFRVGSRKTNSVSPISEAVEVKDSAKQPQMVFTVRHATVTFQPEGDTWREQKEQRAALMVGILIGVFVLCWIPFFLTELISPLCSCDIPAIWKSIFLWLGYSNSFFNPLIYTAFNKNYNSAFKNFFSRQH
MOR-DOR ag – OPRM1-OPRD1 heterodimerization agonism | cells, luminescence | P35372+P41143 | activation, % at 9.3 µM | actives 0.3% (n = 340,000); in the data active = activation above about 18%;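 also: 0% = vehicle-treated cells and 100% = reference agonist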
HTR5A ag – counter-screen for OPRM1-OPRD1 agonists: human HTR5A agonism; HTR5A agonist assay, luminescence, cell-based; activation, % at 9.3 µM; actives 0.61% (n = 340,000); in the data active = activation mostly above about 9.5%, no sharp cut-off; inactive = mostly below about 7.6%;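 also: 0% = cells with vehicle only and 100% = reference agonist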
MOR-DOR inv ag-1 – inverse agonists of human mu-delta opioid receptor heterodimerization; P35372+P41143; cell-based MOR-DOR heterodimer luminescence, inverse agonism; inhibition, % at 9.3 µM; actives 0.21% (n = 340,000); in the data active = inhibition above about 22%, passing the limit was not always enough;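 also: 0% = cells with DMSO and 100% = wells without cells with DMSO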
MOR-DOR inv conf – OPRM1-OPRD1 heterodimer inverse agonism, confirmation. shares compounds with MOR-DOR inv ag-1. cells expressing OPRM1/OPRD1 heterodimer, luminescence. inhibition, % at 9.3 µM. actives 20% (n = 580). AID 504900; in the data active = inhibition above about 32%;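 also: 0% = cells with DMSO and 100% = wells lacking cells with DMSO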
HTR5A inv ctr2 – HTR5A inverse agonism, opioid heterodimer counter-screen. HTR5A-expressing cells, luminescence. inhibition, % at 9.3 µM. shares compounds with MOR-DOR inv ag-1. AID 504914. 580 tested, under 10 active;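 also: 0% = cells with DMSO and 100% = no-cell wells with DMSO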
MOR-DOR inv ag-2 – opioid heterodimer inverse agonism, HTR5A counter-screen | shares compounds with HTR5A inv ag | U2OS counter-screen cells, complementation luminescence | inhibition, % at 9.3 µM | 190 tested, under 10 active;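 also: 0% = cells with DMSO and 100% = wells without cells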
HTR5A inv confrm – HTR5A (human) inverse agonism, confirmation | shares compounds with HTR5A inv ag | HTR5A-expressing cells, luminescence | inhibition, % at 9.3 µM | 190 tested, under 10 active | AID 504916;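 also: 0% = cells with DMSO and 100% = no cells with DMSO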
An asterisk follows results filed as active. Compounds with a hit are over-represented: about 1.1% of the library has one in this group of screens. Unless noted, no rule for the calls is given here.

Results for O=C(OCC(=O)c1ccc(Cl)cc1Cl)c1ccc2c(c1)C(=O)N(c1cccc3ncccc13)C2=O ?
HTR5A inv ag: 2; MOR-DOR ag: -8; HTR5A ag: -2; MOR-DOR inv ag-1: 43*; MOR-DOR inv conf: -61; HTR5A inv ctr2: -32

Results for O=C(COC(=O)C1C2CC3OC(=O)C1C3C2)Nc1cccc(Cl)c1 (stereo not given) ?
HTR5A inv ag: -7; MOR-DOR ag: -1; HTR5A ag: 2; MOR-DOR inv ag-1: 9

Results for CC(=O)Nc1ccc(O)c(-c2nc3ccccc3s2)c1 ?
HTR5A inv ag: -2; MOR-DOR ag: -4; HTR5A ag: 3; MOR-DOR inv ag-1: 26*; MOR-DOR inv conf: -47; HTR5A inv ctr2: -8

Results for O=C(CCC(=O)OCC(=O)c1cccc([N+](=O)[O-])c1)NC1CCCCC1 ?
HTR5A inv ag: -19; MOR-DOR ag: -12; HTR5A ag: -5; MOR-DOR inv ag-1: 62*; MOR-DOR inv conf: -22; HTR5A inv ctr2: 10

How did O=C(CN=C1NS(=O)(=O)c2ccccc21)OCC(=O)c1cc(F)ccc1F do in these assays?
HTR5A inv ag: 11; MOR-DOR ag: -6; HTR5A ag: -3; MOR-DOR inv ag-1: 30*; MOR-DOR inv conf: 7; HTR5A inv ctr2: 46*

Results for COc1c(C(CC(C)C)OC(C)=O)ccc2c1C(=O)OCc1cc(C)cc(O)c1O2 (stereo not given) ?
HTR5A inv ag: 6; MOR-DOR ag: 16; HTR5A ag: 7; MOR-DOR inv ag-1: -81

Results for O=C(CCc1ccncc1)NC1CCCc2c1cnn2-c1ccc(F)cc1F (stereo not given) ?
HTR5A inv ag: -3; MOR-DOR ag: 0; HTR5A ag: 1; MOR-DOR inv ag-1: 1

How did COc1ccc(/C=N\NC(=O)c2cc(OCC(F)(F)F)ccc2OCC(F)(F)F)cc1 do in these assays?
HTR5A inv ag: 1; MOR-DOR ag: 16; HTR5A ag: 0; MOR-DOR inv ag-1: -80

Results for Cc1cc(C(=O)CCl)c(C)n1CCc1ccc(F)cc1 ?
HTR5A inv ag: 3; MOR-DOR ag: 3; HTR5A ag: 7; MOR-DOR inv ag-1: -16

Results for COc1ccc(C(=O)CNc2ccccc2CO)cc1 ?
HTR5A inv ag: 1; MOR-DOR ag: -3; HTR5A ag: 0; MOR-DOR inv ag-1: 16

How did Cc1ccc(C(=O)COC(=O)CN2C(=O)C3C4CCC(C4)C3C2=O)cc1[N+](=O)[O-] (stereo not given) do in these assays?
HTR5A inv ag: 23; MOR-DOR ag: -9; HTR5A ag: -6; MOR-DOR inv ag-1: 53*; MOR-DOR inv conf: -32; HTR5A inv ctr2: 5

How did CC(C)(C)OC(=O)C[C@@H]1C/C=C\C[C@@H](CC(=O)N(CCO)Cc2ccccc2)C(=O)NC[C@@H](c2ccccc2)OC1=O do in these assays?
HTR5A inv ag: 18; MOR-DOR ag: -6; HTR5A ag: -3; MOR-DOR inv ag-1: 29

How did O=c1c2c3c(sc2n2cnnc2n1Cc1ccccc1)CN(Cc1ccccc1)CC3 do in these assays?
HTR5A inv ag: 22; MOR-DOR ag: -6; HTR5A ag: -8; MOR-DOR inv ag-1: 34*; MOR-DOR inv conf: -37; HTR5A inv ctr2: -27

How did CC1(C)Cc2cccc(OCC(=O)Nc3ccccc3F)c2O1 do in these assays?
HTR5A inv ag: -7; MOR-DOR ag: 0; HTR5A ag: 3; MOR-DOR inv ag-1: 0

What do the screens show for `Cc1cc(C)c2c(-n3cccc3)c(C(=O)NNS(=O)(=O)c3ccc(Cl)cc3)sc2n1`?
HTR5A inv ag: -6; MOR-DOR ag: 0; HTR5A ag: 3; MOR-DOR inv ag-1: 1

What do the screens show for `Cc1cc(C)n(-c2nc(Nc3ccccc3)nc(-n3nc(C)cc3C)n2)n1`?
HTR5A inv ag: 6; MOR-DOR ag: -5; HTR5A ag: -1; MOR-DOR inv ag-1: 23

How did O=C1C2=C(c3ccccc31)[N+](=O)C1CCCCC1N2[O-] (stereo not given) do in these assays?
HTR5A inv ag: 17; MOR-DOR ag: -13; HTR5A ag: 2; MOR-DOR inv ag-1: 56*; MOR-DOR inv conf: 3; HTR5A inv ctr2: 2

How did CCN(CC)CC(C)(C)C(=O)/C=C/c1ccc(/C=C/C(=O)C(C)(C)CN(CC)CC)cc1 do in these assays?
HTR5A inv ag: 6; MOR-DOR ag: -9; HTR5A ag: -1; MOR-DOR inv ag-1: 43*; MOR-DOR inv conf: -2; HTR5A inv ctr2: 24

How did FC(F)(F)c1nc2ccccc2n2c(-c3ccc(Cl)cc3)nnc12 do in these assays?
HTR5A inv ag: 9; MOR-DOR ag: -7; HTR5A ag: -4; MOR-DOR inv ag-1: 31*; MOR-DOR inv conf: 14; HTR5A inv ctr2: 4

Results for Cc1ccc(NC(=O)CSc2nnc3c(n2)[nH]c2ccccc23)cc1 ?
HTR5A inv ag: 8; MOR-DOR ag: -1; HTR5A ag: 11; MOR-DOR inv ag-1: 7

What do the screens show for `Cc1ccccc1CN1C(=O)C(O)(CC(=O)c2ccncc2)c2ccccc21` (stereo not given)?
HTR5A inv ag: 3; MOR-DOR ag: -8; HTR5A ag: -1; MOR-DOR inv ag-1: 45*; MOR-DOR inv conf: -84; HTR5A inv ctr2: -32

What do the screens show for `O=C(O)CC/C(=N\NC(=O)c1ccccc1Br)c1ccccc1`?
HTR5A inv ag: -9; MOR-DOR ag: -2; HTR5A ag: -5; MOR-DOR inv ag-1: 9

How did Nc1nc(-c2ccccn2)nc(N)c1Cc1ccc(Cl)cc1Cl do in these assays?
HTR5A inv ag: 6; MOR-DOR ag: -7; HTR5A ag: -2; MOR-DOR inv ag-1: 36*; MOR-DOR inv conf: -12; HTR5A inv ctr2: -21

How did CC1Nc2ncnc(N3CCN(c4ccccc4)CC3)c2N(Cc2ccc(Cl)cc2)C1=O (stereo not given) do in these assays?
HTR5A inv ag: 28; MOR-DOR ag: -10; HTR5A ag: -11; MOR-DOR inv ag-1: 57*; MOR-DOR inv conf: 33*; HTR5A inv ctr2: 63*

Results for O=C(CN1C(=O)NC2(CCCC2)C1=O)N1CCN(S(=O)(=O)c2ccccc2F)CC1 ?
HTR5A inv ag: 16; MOR-DOR ag: -3; HTR5A ag: -7; MOR-DOR inv ag-1: 18

Results for NC(=O)c1ccc(NC(=O)CN2CCOCC2)cc1 ?
HTR5A inv ag: 34*; MOR-DOR ag: -1; HTR5A ag: -9; MOR-DOR inv ag-1: 6; MOR-DOR inv ag-2: 43*; HTR5A inv confrm: 22

Results for Cc1cc(C)n2nc(SC(C)C(=O)N3CCOCC3)nc2n1 (stereo not given) ?
HTR5A inv ag: 7; MOR-DOR ag: -6; HTR5A ag: 1; MOR-DOR inv ag-1: 37*; MOR-DOR inv conf: -16; HTR5A inv ctr2: 3
